Data: the antibiotic and cytotoxicity screens of Wong et al. (2023)
Among all 39,000 compounds or so, about 1,500 (3.8%) were called active. The full list was thinned out, with actives kept by preference.

System: HSkMC (human skeletal muscle cells)
Assay: cytotoxicity call (relative viability < 0.9)
Settings: 10 µM

Structure (SMILES)	cytotoxicity call
C[C@H]1CCCCO[C@@H](CN(C)S(C)(=O)=O)[C@@H](C)CN([C@@H](C)CO)C(=O)c2cc(N(C)C)ccc2O1	inactive
CCS(=O)(=O)NCC[C@H]1CC[C@@H](NS(=O)(=O)c2ccccc2C)[C@@H](CO)O1	inactive
Cc1cc(C(=O)Nc2cccc3c2O[C@@H](CN(C)S(=O)(=O)c2cccs2)[C@H](C)CN([C@H](C)CO)C3=O)n(C)n1	inactive
O=C(NCCN1CCCC1)[C@H]1[C@H](CO)[C@H]2Cn3c(cccc3=O)[C@@H]1N2C(=O)c1ccccc1	inactive
O=C(Cc1ccncc1)Nc1ccc2c(c1)[C@@H]1C[C@H](CC(=O)N3CCc4ccccc4C3)O[C@@H](CO)[C@@H]1O2	inactive
C[C@@H]1CN([C@H](C)CO)C(=O)Cc2cc(NC(=O)Nc3ccc(F)cc3)ccc2O[C@H]1CN(C)Cc1ccc(Cl)c(Cl)c1	active
CC(C)NC(=O)Nc1ccc2c(c1)C(=O)N([C@@H](C)CO)C[C@@H](C)[C@H](CN(C)S(=O)(=O)c1cn(C)cn1)OCCCC[C@H](C)O2	inactive
C1CCC(C(C[C@H]2CCCCN2)C2CCCCC2)CC1	inactive
C[C@@H]1CCCCO[C@@H](CN(C)S(=O)(=O)c2ccccc2)[C@@H](C)CN([C@@H](C)CO)C(=O)c2cc(NC(=O)C3CCCCC3)ccc2O1	inactive
COC(=O)C1=C(C)NC(C)=C(C(=O)OCCCN2CCC(c3ccccc3)(c3ccccc3)CC2)[C@H]1c1cccc([N+](=O)[O-])c1	active
C[C@H]1CN([C@@H](C)CO)C(=O)Cc2cc(NS(C)(=O)=O)ccc2O[C@@H]1CN(C)Cc1ccc(C(=O)O)cc1	inactive
C=CCN1C(=O)[C@@]2(O[C@@H](CCO)[C@H]([Si](C)(C)c3ccc(OC)cc3)[C@H]2C)c2cc(N(C=O)c3ccccc3)ccc21	active
c1csc(CNc2ccc(NCc3cccs3)cc2)c1	inactive
CC(C)Oc1cccc(CC(=O)N2CCC[C@](CC[N+]34CCC(c5ccccc5)(CC3)CC4)(c3ccc(Cl)c(Cl)c3)C2)c1	inactive
[N-]=[N+]=Nc1ccccc1[C@H]1OC(c2ccc(OCCCO)cc2)=N[C@@]1(CCS(=O)(=O)c1ccccc1)C(=O)N1CCCCC1	inactive
CO[C@H]1/C=C/C[C@H](C)[C@@H](C)S(=O)(=O)NC(=O)c2ccc3c(c2)N(C[C@@H]2CC[C@H]21)C[C@@]1(CCCc2cc(Cl)ccc21)CO3	active
C[C@@H]1CN(C)C(=O)c2cccc(NC(=O)c3ccncc3)c2O[C@H]1CN(C)Cc1ccc(Oc2ccccc2)cc1	inactive
C[C@H]1CCCCO[C@@H](CN(C)C(=O)C2CCCCC2)[C@@H](C)CN([C@@H](C)CO)C(=O)c2cc(NC(=O)c3ccccc3)ccc2O1	inactive
CN1C(=O)c2cc(NC(=O)Nc3ccccc3F)ccc2OC[C@H]2O[C@@H](CC(=O)Nc3cccc(Cl)c3)CC[C@@H]21	inactive
CCS(=O)(=O)NCC[C@H]1CC[C@H](NC(=O)C2CC2)[C@@H](CO)O1	inactive
C[C@@H]1CN([C@@H](C)CO)C(=O)c2cc(NC(=O)Nc3ccc4c(c3)OCO4)ccc2O[C@H]1CN(C)Cc1ccc(Oc2ccccc2)cc1	inactive

Structure (SMILES)	cytotoxicity call
C[C@H](CO)N1C[C@H](C)[C@@H](CN(C)Cc2ccc(C(F)(F)F)cc2)OCCCC[C@H](C)Oc2ccc(NC(=O)Nc3ccc4c(c3)OCO4)cc2C1=O	inactive
C[C@H](CO)N1C[C@H](C)[C@H](CN(C)Cc2ccc(Oc3ccccc3)cc2)Oc2ccc(NC(=O)Nc3ccc(F)cc3)cc2CC1=O	inactive
C[C@@H]1CN([C@@H](C)CO)C(=O)c2cc(NC(=O)NC3CCCCC3)ccc2O[C@@H](C)CCCCO[C@H]1CN(C)Cc1ccc(Cl)c(Cl)c1	inactive
COc1cccc(NC(=O)N(C)C[C@H]2Oc3cc(C#Cc4ccncc4)ccc3S(=O)(=O)N([C@@H](C)CO)C[C@@H]2C)c1	active
COc1ccc([Si](C)(C)[C@@H]2[C@@H](CC(=O)N3Cc4ccccc4C[C@H]3CO)O[C@]3(C(=O)N(Cc4ccc(N5CCC5=O)cc4)c4ccccc43)[C@H]2C)cc1	inactive
C[C@@H]1CN([C@@H](C)CO)C(=O)c2ccccc2-c2ccccc2CO[C@@H]1CN(C)Cc1ccc(Cl)c(Cl)c1	inactive
C[C@H]1CN([C@@H](C)CO)C(=O)c2cccc(NS(C)(=O)=O)c2O[C@@H]1CN(C)S(=O)(=O)c1ccccc1	inactive
COc1ccc(S(=O)(=O)N2C[C@H](O)COC[C@@H]3O[C@H](CC(=O)N[C@@H]4CCN(Cc5ccccc5)C4)CC[C@H]32)cc1	inactive
COc1ccc(C(=O)C=Cc2ccccc2)cc1	inactive
CC(C)NC(=O)N[C@@H]1C=C[C@@H](CC(=O)O)O[C@@H]1CO	inactive
Nc1ncccc1-c1nc2ccc(-c3ccccc3)nc2n1-c1ccc(C2(N)CCC2)cc1	active
C[C@H]1CN([C@@H](C)CO)C(=O)Cc2cc(NC(=O)Nc3ccc(C(F)(F)F)cc3)ccc2O[C@@H]1CN(C)C(=O)Nc1ccccc1	inactive
C[C@H](CO)N1C[C@H](C)[C@H](CN(C)S(C)(=O)=O)Oc2ccc(NS(=O)(=O)c3ccc(F)cc3)cc2C1=O	inactive
C[C@H]1CN([C@@H](C)CO)C(=O)c2cc(NC(=O)Cc3cn(C)c4ccccc34)ccc2O[C@H]1CN(C)Cc1ccc(-c2ccccc2)cc1	inactive
Cc1noc(C)c1NC(=O)N(C)C[C@@H]1OCCCC[C@@H](C)Oc2ccc(NC(=O)Nc3cccc4ccccc34)cc2C(=O)N([C@H](C)CO)C[C@@H]1C	inactive
Cc1noc(C)c1S(=O)(=O)N(C)C[C@H]1OCCCC[C@H](C)Oc2ccc(NS(=O)(=O)c3cn(C)cn3)cc2C(=O)N([C@H](C)CO)C[C@@H]1C	inactive
C[C@@H]1CN([C@@H](C)CO)C(=O)c2cc(NS(=O)(=O)c3ccc(Cl)cc3)ccc2O[C@@H]1CN(C)Cc1ccc(-c2ccccc2)cc1	active
COc1ccc(S(=O)(=O)N(C)C[C@H]2Oc3c(NC(=O)Nc4c(C)noc4C)cccc3C(=O)N([C@@H](C)CO)C[C@H]2C)cc1	inactive
C[C@@H]1CN([C@@H](C)CO)C(=O)c2cccc(NS(=O)(=O)c3ccc(F)cc3)c2O[C@H]1CN(C)S(=O)(=O)c1ccc(F)cc1	inactive
CN(C)c1nc(SCCO)nc(N(C)C)n1	inactive
C[C@H](CO)N1C[C@H](C)[C@H](CN(C)Cc2ccc(C(F)(F)F)cc2)Oc2ccc(NC(=O)Nc3ccc(C(F)(F)F)cc3)cc2CC1=O	active

Structure (SMILES)	cytotoxicity call
Oc1cccc(c1)/C/1=C/2\CC/C(=C(\c3cccc(c3)O)c3ccc([nH]3)/C(=C\3/C=CC(=N3)/C(=C\3/C=CC1=N3)c1cccc(c1)O)c1cccc(c1)O)N2	active
C[C@H]1CN([C@@H](C)CO)C(=O)Cc2cc(NC(=O)Nc3ccc(C(F)(F)F)cc3)ccc2O[C@H]1CN(C)Cc1ccccc1	active
C[C@H]1CN([C@@H](C)CO)C(=O)c2cc(NS(=O)(=O)c3ccc(Cl)cc3)ccc2O[C@H]1CN(C)Cc1ccc(Cl)c(Cl)c1	active
COc1oc(C(=O)NC2CCCCC2)c(-c2ccc(Cl)cc2)c1S(=O)(=O)c1ccccc1Cl	inactive
C[C@H]1CN([C@@H](C)CO)C(=O)Cc2cc(NS(=O)(=O)c3ccc(Cl)cc3)ccc2O[C@@H]1CN(C)Cc1ccc(Cl)c(Cl)c1	inactive
C[C@H]1CN([C@@H](C)CO)C(=O)c2cc(NS(=O)(=O)c3ccccc3)ccc2O[C@@H]1CN(C)Cc1ccc(Oc2ccccc2)cc1	inactive
CC[C@@]1(O)C(=O)OCc2c1cc1n(c2=O)Cc2c-1nc1cc(F)c(C)c3c1c2[C@@H](N)CC3	active
CC(C)CC#Cc1ccc2c(c1)O[C@@H](CN(C)C(=O)Cc1ccccn1)[C@@H](C)CN([C@H](C)CO)S2(=O)=O	inactive
CCCCCCc1ccc(O)cc1O.Nc1c2ccccc2nc2ccccc12	inactive
C[C@@H]1CCCCO[C@@H](CN(C)Cc2ccc(C(F)(F)F)cc2)[C@H](C)CN([C@H](C)CO)C(=O)c2cc(NC(=O)Nc3ccc(C(F)(F)F)cc3)ccc2O1	inactive
C[C@@H]1CN([C@H](C)CO)C(=O)Cc2cc(NC(=O)Nc3ccccc3)ccc2O[C@@H]1CN(C)Cc1ccc(Oc2ccccc2)cc1	active
C[C@@H]1CN([C@H](C)CO)C(=O)c2cccc(NC(=O)C3CC3)c2O[C@H]1CN(C)S(=O)(=O)c1cn(C)cn1	inactive
CO[C@@]1(NC(=O)[C@@H](C(=O)O)c2ccc(O)cc2)C(=O)N2C(C(=O)O)=C(CSc3nnnn3C)CO[C@@H]21	inactive
C[C@H]1CN([C@@H](C)CO)C(=O)c2cc(NC(=O)Nc3cccc4ccccc34)ccc2O[C@@H]1CN(C)Cc1ccc(Oc2ccccc2)cc1	inactive
CC(C)(O)c1ccccc1CCC(SCC1(CC(=O)[O-])CC1)c1cccc(C=Cc2ccc3ccc(Cl)cc3n2)c1.[Na+] (configuration not stated)	inactive
CC(C)NC(=O)N(C)C[C@H]1Oc2cc(-c3ccccc3F)ccc2S(=O)(=O)N([C@@H](C)CO)C[C@H]1C	inactive
C[C@H](CO)N1C[C@H](C)[C@@H](CN(C)C(=O)Nc2ccc(F)cc2)OCCCC[C@H](C)Oc2ccc(NC(=O)Nc3cccc4ccccc34)cc2C1=O	inactive
C[C@H](CO)N1C[C@H](C)[C@@H](CN(C)Cc2ccc3c(c2)OCO3)Oc2ccc(NC(=O)Cn3cnnn3)cc2CC1=O	inactive
C[C@H](CO)N1C[C@H](C)[C@@H](CN(C)C(=O)Nc2ccc(C(F)(F)F)cc2)OCc2cn(nn2)CCCC1=O	inactive
COc1ccc(S(=O)(=O)N2CC(NC(=O)Cn3ccc(=O)n(C)c3=O)C2)cc1	inactive
